System: Vero E6 infected with SARS-CoV-2
Experiment: inhibition of SARS-CoV-2 cytopathic effect; higher = more antiviral protection, active = above 15
Settings: 48 h

Measured: inhibition of SARS-CoV-2 cytopathic effect

CCCC(=O)N1CCCN(c2nc(N)c3cc(OC)c(OC)cc3n2)CC1 [bunazosin]
inactive: 1 nM -0.32% | 8.33 nM -1.38% | 100 nM 1.21% | 833.33 nM 0.02% | 10000 nM 0.07%

C[C@]12CC[C@H]3[C@@H](CC[C@]4(O)C[C@@H](O)CC[C@]34C=O)[C@@]1(O)CC[C@@H]2C1=CC(=O)OC1 [K-strophanthidin]
inactive: 1 nM 0.01% | 8.33 nM 0.18% | 100 nM -5.59% | 833.33 nM -12.1% | 10000 nM -16.9%

Cc1ncc([N+](=O)[O-])n1CC(C)O (stereo not given) [secnidazole]
inactive: 1 nM -4.41% | 8.33 nM -8.4% | 100 nM -5.52% | 833.33 nM -10.4% | 10000 nM -9.47%

COc1ccc(CNC(=O)c2sc3nc(C)cc(C)c3c2N)cc1
inactive: 1 nM 1.68% | 8.33 nM 2.93% | 100 nM 2.17% | 833.33 nM 2.96% | 10000 nM 2.28%

CCC(=O)O[C@]1(C(=O)COC(C)=O)CC[C@H]2[C@@H]3C[C@H](C)C4=CC(=O)C=C[C@]4(C)[C@H]3[C@@H](O)C[C@@]21C [methylprednisolone-aceponate]
inactive: 1 nM 1.61% | 8.33 nM 1% | 100 nM 0.19% | 833.33 nM 3.54% | 10000 nM 2.69%

O=S(=O)(Cc1ccccc1)Nc1ccc(-c2ccc3c(cnn3-c3ccc(F)cc3)c2)c(C(F)(F)F)c1
inactive: 1 nM 0.84% | 8.33 nM 1.44% | 100 nM -0.94% | 833.33 nM 2.01% | 10000 nM -3.81%

O=C(O)[C@H]1CC[C@H](c2cc3cccnc3c(-c3cccc(F)c3)n2)CC1
inactive: 1 nM -3.3% | 8.33 nM -2.36% | 100 nM -0.1% | 833.33 nM 0.23% | 10000 nM 1.21%

O=C(NC1CCN(CCc2c[nH]c3ccccc23)CC1)c1ccccc1 [indoramin]
inactive: 1 nM 0.38% | 8.33 nM 1.24% | 100 nM 0.6% | 833.33 nM -1.28% | 10000 nM -4.57%

CCn1cc(C(=O)O)c(=O)c2ccc(C)nc21 [nalidixic-acid]
inactive: 1 nM 0.83% | 8.33 nM 1.11% | 100 nM 0.89% | 833.33 nM 0.77% | 10000 nM -0.57%

CC[C@H](C)[C@H](NC(=O)[C@H](Cc1ccc(O)cc1)NC(=O)[C@@H](NC(=O)[C@H](CCCNC(=N)N)NC(=O)[C@@H](N)CC(=O)O)C(C)C)C(=O)N[C@@H](Cc1c[nH]cn1)C(=O)N1CCC[C@H]1C(=O)O
inactive: 1 nM -1.39% | 8.33 nM 1.3% | 100 nM 0.18% | 833.33 nM -0.77% | 10000 nM 2.67%

CC[C@H](C)[C@@H]1NC(=O)[C@H](Cc2ccc(OC)cc2)NC(=O)CCCSC[C@@H](C(=O)N2CCC[C@H]2C(=O)N[C@@H](CC(C)C)C(=O)NCC(N)=O)NC(=O)[C@H](CC(N)=O)NC(=O)[C@H](CCC(N)=O)NC1=O [carbetocin]
inactive: 1 nM -1.89% | 8.33 nM 0.45% | 100 nM -1.53% | 833.33 nM 1.22% | 10000 nM -1.25%

CN1[C@@H]2C[C@@H](O)C[C@H]1[C@@H]1O[C@@H]12 [scopine]
inactive: 1 nM -0.81% | 8.33 nM -0.43% | 100 nM -0.08% | 833.33 nM 1.5% | 10000 nM -0.8%

Cc1cc(NC(=O)C(c2ccccc2)N2CCCc3ccccc32)no1 (stereo not given)
inactive: 1 nM 0.33% | 8.33 nM -0.92% | 100 nM 1.85% | 833.33 nM 0.35% | 10000 nM 3.91%

COc1ccc2cc(CCC(C)=O)ccc2c1 [nabumetone]
inactive: 1 nM 0.72% | 8.33 nM 0.69% | 100 nM -4.19% | 833.33 nM -1.8% | 10000 nM -0.03%

O=C([O-])c1ccccn1.O=C([O-])c1ccccn1.O=C([O-])c1ccccn1.[Cr+3] [chromium-picolinate]
inactive: 1 nM 0.6% | 8.33 nM 3.76% | 100 nM 1.3% | 833.33 nM -3.86% | 10000 nM 0.6%

O=C(O)c1cccnc1Nc1cccc(C(F)(F)F)c1 [niflumic-acid]
inactive: 1 nM 1.14% | 8.33 nM 2.42% | 100 nM -0.03% | 833.33 nM 1.51% | 10000 nM 1.54%

NC(=O)c1cnc2[nH]ccc2c1N[C@@H]1[C@@H]2CC3C[C@H]1C[C@@](O)(C3)C2
inactive: 1 nM -1.55% | 8.33 nM -1.31% | 100 nM -1.46% | 833.33 nM -0.12% | 10000 nM -1.65%

COc1ccc(CNC(=O)/C=C/c2ccc3[nH]cc(CCN(C)C)c3c2)cc1
inactive: 1 nM 2.58% | 8.33 nM 0.05% | 100 nM 1.04% | 833.33 nM 1.72% | 10000 nM 2.86%

COc1cc2c(cc1OC)[C@H](C)NCC2 [Isoquinoline,-6,7-dimethoxy-1-methyl-1,2,3,4-tetrahydro,]
inactive: 1 nM -4.15% | 8.33 nM -1.29% | 100 nM -0.88% | 833.33 nM -1.82% | 10000 nM -2.99%

CN1CCN(Cc2ccc(-c3cnc4[nH]cc(-c5ccc6[nH]ccc6c5)c4c3)cc2)CC1
inactive: 1 nM 1.32% | 8.33 nM 1.21% | 100 nM 3.09% | 10000 nM -14.8%
active: 833.33 nM 21.6%

CC(C)N(CC[C@H](c1ccccc1)c1cc(CO)ccc1O)C(C)C [5-hydroxymethyl-tolterodine]
inactive: 1 nM -1.98% | 8.33 nM -1.4% | 100 nM -1.82% | 833.33 nM 2.8% | 10000 nM -3.28%

O=C(/C=C/N1C[C@H]2C[C@@H]1CN2c1ccccn1)c1ccccc1O
inactive: 1 nM -0.57% | 8.33 nM -1.55% | 100 nM -0.95% | 833.33 nM -5.12% | 10000 nM -2.56%

COc1cc2c(cc1OC)[C@@]13CCN4CC5=CCO[C@H]6CC(=O)N2[C@H]1[C@H]6[C@H]5C[C@H]43 [brucine]
inactive: 1 nM 7.12% | 8.33 nM 1.25% | 100 nM 3.51% | 833.33 nM 2.71% | 10000 nM 0.47%

CC[N+](CC)(CC)CCC(O)(c1ccccc1)C1CCCCC1 (stereo not given) [tridihexethyl]
inactive: 1 nM -1.22% | 8.33 nM -1.31% | 100 nM -0.23% | 833.33 nM -1.37% | 10000 nM -1.87%

CO/N=C(\C(=O)N[C@@H]1C(=O)N2C(C(=O)OCOC(=O)C(C)(C)C)=C(/C=C\c3scnc3C)CS[C@H]12)c1csc(N)n1 [cefditoren-pivoxil]
inactive: 1 nM -0.67% | 8.33 nM -0.15% | 100 nM -2.07% | 833.33 nM -1.49% | 10000 nM -0.51%

CN(C)CCCOc1nn(Cc2ccccc2)c2ccccc12 [benzydamine]
inactive: 1 nM 1.21% | 8.33 nM 2.44% | 100 nM 2.33% | 833.33 nM 0.09% | 10000 nM -0.14%

Cc1ccc(NC(=O)c2ccc(CN3CC[C@H](N(C)C)C3)c(C(F)(F)F)c2)cc1Nc1nccc(-c2cncnc2)n1 [bafetinib]
inactive: 1 nM 3.35% | 8.33 nM -0.19% | 100 nM 0.01% | 833.33 nM -3.15% | 10000 nM -4.8%

CN(C)CCCO[C@@H]1[C@H]2OC(C)(C)O[C@H]2O[C@@H]1[C@H](O)CO [amiprilose]
inactive: 1 nM -4.79% | 8.33 nM -3.54% | 100 nM -5.54% | 833.33 nM -4.16% | 10000 nM -1.28%

CC(C)(C)NCC(O)COc1ccc(NC(=O)NC2CCCCC2)cc1 (stereo not given) [talinolol]
inactive: 1 nM 0.2% | 8.33 nM -2.2% | 100 nM -0.81% | 833.33 nM 0.83% | 10000 nM 0.7%

Fc1ccc(-c2cncc(CN3CCN(c4cccc5c4OCCO5)CC3)c2)cc1 [adoprazine]
inactive: 1 nM -1.19% | 8.33 nM -1.15% | 100 nM 2.28% | 833.33 nM 1.56% | 10000 nM 0.22%

CC(=O)OCC(=O)[C@@]1(O)CC[C@H]2[C@@H]3CCC4=CC(=O)CC[C@]4(C)[C@@]3(F)[C@@H](O)C[C@@]21C
inactive: 1 nM -1.46% | 8.33 nM -0.43% | 100 nM 0.97% | 833.33 nM -0.24% | 10000 nM 0.57%

Oc1ccc2c3c1O[C@H]1[C@@H](O)CC[C@@]4(O)[C@@H](C2)N(CC2CCC2)CC[C@]314 [nalbuphine]
inactive: 1 nM 2.57% | 8.33 nM 0.43% | 100 nM 0.27% | 833.33 nM 0.68% | 10000 nM 0.06%

COc1ccccc1OCCNCC(O)COc1cccc2[nH]c3ccccc3c12 (stereo not given) [carvedilol]
inactive: 1 nM 2.73% | 8.33 nM 3.88% | 100 nM 0.32% | 833.33 nM -1.02% | 10000 nM -1.85%

Cc1ccc(-c2csc3ncnc(SCCC(=O)O)c23)cc1
inactive: 1 nM -0.23% | 8.33 nM 6.66% | 100 nM -1.26% | 833.33 nM 1.22% | 10000 nM 1.11%

O=C(O)CCNc1cc(N2CCc3ccccc3CC2)nc(-c2ccccn2)n1
inactive: 1 nM -2.6% | 8.33 nM 1.21% | 100 nM 0.26% | 833.33 nM -1.21% | 10000 nM 0.82%

Oc1ccc(Cl)cc1Cc1cc(Cl)ccc1O [dichlorophen]
inactive: 1 nM -4.53% | 8.33 nM 0.22% | 100 nM -2.85% | 833.33 nM -2.86% | 10000 nM 1.46%

CC(=O)c1cnc2ccc(-c3cc(Cl)c(O)c(Cl)c3)nc2c1N[C@H]1CC[C@H](CN(C)C)CC1
inactive: 1 nM -1.51% | 8.33 nM 0.72% | 100 nM -1.37% | 833.33 nM 0.11% | 10000 nM -5.46%

Reference: the supplement of paper PMC13380429
